Assay results from paper PMC8384837, “Expanding the binding specificity for RNA recognition by a PUF domain”.
Substitutions are numbered along the chain they refer to.

Legend:
Assay in all cases: yeast three-hybrid, YBZ-1, SC-Leu-His + 0.5 mM 3-AT, 4 days
Details in all cases: tags: N-Gal4 AD-HA kept; label: inside an RPR1-promoter hybrid RNA with tandem MS2 sites; ssRNA
PUM1 PUF domain R6-CFE = target: T1, PUM1 PUF domain R6-CFE (Homo sapiens, UniProt Q14671 828-1176, N1043C;Y1044F;Q1047E)
T1 sequence: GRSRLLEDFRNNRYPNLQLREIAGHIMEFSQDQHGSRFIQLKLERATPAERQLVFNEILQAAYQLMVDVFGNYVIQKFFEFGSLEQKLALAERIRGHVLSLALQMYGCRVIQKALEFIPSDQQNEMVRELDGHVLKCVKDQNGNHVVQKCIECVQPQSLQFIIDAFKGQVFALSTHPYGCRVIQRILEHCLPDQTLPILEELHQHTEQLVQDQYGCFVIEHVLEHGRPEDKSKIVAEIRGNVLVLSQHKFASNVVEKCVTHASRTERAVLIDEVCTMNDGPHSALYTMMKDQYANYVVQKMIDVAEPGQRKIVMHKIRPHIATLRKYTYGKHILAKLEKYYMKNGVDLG
Method in brief: (§1)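 Sequencing with Illumina followed PCR amplification of the repeat regions from transformants grown four days on SC-Leu (input) or SC-Leu-His + 0.5 mM 3-AT (selection). The transformants were strain YBZ-1 with a LexA–MS2 coat fusion and a HIS3 reporter, carrying Pumilio-1 PUF domain libraries and matching RNA elements. The interaction score is the log change in variant frequency from input to selection, computed in log2 with a pseudocount of 1 for absent variants.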

PUM1 PUF domain R1-QRS = PUM1 PUF domain R1-QRS (Homo sapiens, UniProt Q14671 828-1176, S863Q;Q867S)
Method in brief: as §1

PUM1 PUF domain R5-LHV = PUM1 PUF domain R5-LHV (Homo sapiens, UniProt Q14671 828-1176, C1007L;R1008H;Q1011V)
Method in brief: as §1

PUM1 PUF domain R4-SRV = PUM1 PUF domain R4-SRV (Homo sapiens, UniProt Q14671 828-1176, N971S;H972R;Q975V)
Method in brief: as §1

PUM1 PUF domain R5-PRC = PUM1 PUF domain R5-PRC (Homo sapiens, UniProt Q14671 828-1176, C1007P;Q1011C)
Method in brief: as §1

PUM1 PUF domain R3-IRV = PUM1 PUF domain R3-IRV (Homo sapiens, UniProt Q14671 828-1176, C935I;Q939V)
Method in brief: as §1

PUM1 PUF domain R6-AFQ = target: T2, PUM1 PUF domain R6-AFQ (Homo sapiens, UniProt Q14671 828-1176, N1043A;Y1044F)
T2 sequence: T1 sequence with C216A, E220Q
Method in brief: as §1

PUM1 PUF domain R4-FGA = PUM1 PUF domain R4-FGA (Homo sapiens, UniProt Q14671 828-1176, N971F;H972G;Q975A)
Method in brief: as §1

PUM1 PUF domain R3-IWL = PUM1 PUF domain R3-IWL (Homo sapiens, UniProt Q14671 828-1176, C935I;R936W;Q939L)
Method in brief: as §1

PUM1 PUF domain R8-RYG = PUM1 PUF domain R8-RYG (Homo sapiens, UniProt Q14671 828-1176, N1122R;Q1126G)
Method in brief: as §1

PUM1 PUF domain R4-GHP = PUM1 PUF domain R4-GHP (Homo sapiens, UniProt Q14671 828-1176, N971G;Q975P)
Method in brief: as §1

PUM1 PUF domain R3-SSE = PUM1 PUF domain R3-SSE (Homo sapiens, UniProt Q14671 828-1176, C935S;R936S;Q939E)
Method in brief: as §1

PUM1 PUF domain R7-RPM = PUM1 PUF domain R7-RPM (Homo sapiens, UniProt Q14671 828-1176, S1079R;N1080P;E1083M)
Method in brief: as §1

PUM1 PUF domain R3-FRG = PUM1 PUF domain R3-FRG (Homo sapiens, UniProt Q14671 828-1176, C935F;Q939G)
Method in brief: as §1

PUM1 PUF domain R5-RGR = PUM1 PUF domain R5-RGR (Homo sapiens, UniProt Q14671 828-1176, C1007R;R1008G;Q1011R)
Method in brief: as §1

PUM1 PUF domain R5-RMS = PUM1 PUF domain R5-RMS (Homo sapiens, UniProt Q14671 828-1176, C1007R;R1008M;Q1011S)
Method in brief: as §1

PUM1 PUF domain R5-HFF = PUM1 PUF domain R5-HFF (Homo sapiens, UniProt Q14671 828-1176, C1007H;R1008F;Q1011F)
Method in brief: as §1

PUM1 PUF domain R5-QGC = PUM1 PUF domain R5-QGC (Homo sapiens, UniProt Q14671 828-1176, C1007Q;R1008G;Q1011C)
Method in brief: as §1

PUM1 PUF domain R5-KRR = PUM1 PUF domain R5-KRR (Homo sapiens, UniProt Q14671 828-1176, C1007K;Q1011R)
Method in brief: as §1

PUM1 PUF domain R4-NRA = PUM1 PUF domain R4-NRA (Homo sapiens, UniProt Q14671 828-1176, H972R;Q975A)
Method in brief: as §1

With “GGCUAGAACUAGUGGAUCCCCCGGCGCCCGGCGGCUCGAGCCCGGGUAAGUGGAAAUAGUCUGCAUGCCGCCGGGCGCCAUGCCUGCAGGUCGACUCUAGAAAACAUG” as the sequence, how does the binding signal (PUM1 PUF domain R6-CFE) read?
Its binding signal is 2.88 log2 enrichment (interaction score).

With “GGCUAGAACUAGUGGAUCCCCCGGCGCCCGGCGGCUCGAGCCCGGGUAAGUGUAAAUUGUCUGCAUGCCGCCGGGCGCCAUGCCUGCAGGUCGACUCUAGAAAACAUG” as the sequence, how does the binding signal (PUM1 PUF domain R1-QRS) read?
The binding signal was 2.7 log2 enrichment (interaction score).

Which results are given for “GGCUAGAACUAGUGGAUCCCCCGGCGCCCGGCGGCUCGAGCCCGGGUAAGUGUAAAUAGUCUGCAUGCCGCCGGGCGCCAUGCCUGCAGGUCGACUCUAGAAAACAUG”?
binding signal (PUM1 PUF domain R5-LHV): 3.57 log2 enrichment (interaction score); binding signal (PUM1 PUF domain R4-SRV): 3.51 log2 enrichment (interaction score); binding signal (PUM1 PUF domain R5-PRC): 4.13 log2 enrichment (interaction score); binding signal (PUM1 PUF domain R3-IRV): 2.93 log2 enrichment (interaction score); binding signal (PUM1 PUF domain R6-AFQ): 3.75 log2 enrichment (interaction score); binding signal (PUM1 PUF domain R4-FGA): 1.37 log2 enrichment (interaction score); binding signal (PUM1 PUF domain R3-IWL): 4.86 log2 enrichment (interaction score); binding signal (PUM1 PUF domain R8-RYG): 5.75 log2 enrichment (interaction score); binding signal (PUM1 PUF domain R4-GHP): 5.41 log2 enrichment (interaction score); binding signal (PUM1 PUF domain R3-SSE): 0.23 log2 enrichment (interaction score)

How did the binding signal (PUM1 PUF domain R8-RYG) turn out when “GGCUAGAACUAGUGGAUCCCCCGGCGCCCGGCGGCUCGAGCCCGGGUAAGCGUAAAUAGUCUGCAUGCCGCCGGGCGCCAUGCCUGCAGGUCGACUCUAGAAAACAUG” was run?
Its binding signal is 5.66 log2 enrichment (interaction score).

Which binding signal (PUM1 PUF domain R7-RPM) does the source give for “GGCUAGAACUAGUGGAUCCCCCGGCGCCCGGCGGCUCGAGCCCGGGUAAGUUUAAAUAGUCUGCAUGCCGCCGGGCGCCAUGCCUGCAGGUCGACUCUAGAAAACAUG” here?
The binding signal was 3.18 log2 enrichment (interaction score).

For “GGCUAGAACUAGUGGAUCCCCCGGCGCCCGGCGGCUCGAGCCCGGGUAAGUGUAAGUAGUCUGCAUGCCGCCGGGCGCCAUGCCUGCAGGUCGACUCUAGAAAACAUG”, which binding signal (PUM1 PUF domain R3-FRG) is on record?
Its binding signal is 5.59 log2 enrichment (interaction score).

And the binding signal (PUM1 PUF domain R3-IRV)?
The binding signal was 1.69 log2 enrichment (interaction score).

And the binding signal (PUM1 PUF domain R3-IWL)?
Its binding signal is 2.77 log2 enrichment (interaction score).

And the binding signal (PUM1 PUF domain R3-SSE)?
Its binding signal is 6.26 log2 enrichment (interaction score).

“GGCUAGAACUAGUGGAUCCCCCGGCGCCCGGCGGCUCGAGCCCGGGUAAGUGUUAAUAGUCUGCAUGCCGCCGGGCGCCAUGCCUGCAGGUCGACUCUAGAAAACAUG” was tested. Which binding signal (PUM1 PUF domain R5-RGR) did it give?
Its binding signal is 3.07 log2 enrichment (interaction score).

What about the binding signal (PUM1 PUF domain R5-RMS) of the same sequence?
The binding signal was 2.79 log2 enrichment (interaction score).

What about the binding signal (PUM1 PUF domain R5-HFF) of the same sequence?
The binding signal was 3.86 log2 enrichment (interaction score).

And the binding signal (PUM1 PUF domain R5-QGC)?
The binding signal was 2.19 log2 enrichment (interaction score).

Which results are given for “GGCUAGAACUAGUGGAUCCCCCGGCGCCCGGCGGCUCGAGCCCGGGUAAGUGUACAUAGUCUGCAUGCCGCCGGGCGCCAUGCCUGCAGGUCGACUCUAGAAAACAUG”?
binding signal (PUM1 PUF domain R4-SRV): 0.98 log2 enrichment (interaction score); binding signal (PUM1 PUF domain R4-FGA): 3.23 log2 enrichment (interaction score); binding signal (PUM1 PUF domain R4-GHP): 5.4 log2 enrichment (interaction score)

For “GGCUAGAACUAGUGGAUCCCCCGGCGCCCGGCGGCUCGAGCCCGGGUAAGUCUAAAUAGUCUGCAUGCCGCCGGGCGCCAUGCCUGCAGGUCGACUCUAGAAAACAUG”, which binding signal (PUM1 PUF domain R7-RPM) is on record?
Its binding signal is 0.93 log2 enrichment (interaction score).

Which results are given for “GGCUAGAACUAGUGGAUCCCCCGGCGCCCGGCGGCUCGAGCCCGGGUAAGUGUCAAUAGUCUGCAUGCCGCCGGGCGCCAUGCCUGCAGGUCGACUCUAGAAAACAUG”?
binding signal (PUM1 PUF domain R5-LHV): 1.43 log2 enrichment (interaction score); binding signal (PUM1 PUF domain R5-RGR): 3.52 log2 enrichment (interaction score); binding signal (PUM1 PUF domain R5-KRR): 3.6 log2 enrichment (interaction score); binding signal (PUM1 PUF domain R5-RMS): 3.6 log2 enrichment (interaction score)

Which binding signal (PUM1 PUF domain R4-SRV) does the source give for “GGCUAGAACUAGUGGAUCCCCCGGCGCCCGGCGGCUCGAGCCCGGGUAAGUGUAUAUAGUCUGCAUGCCGCCGGGCGCCAUGCCUGCAGGUCGACUCUAGAAAACAUG” here?
The binding signal was 1.19 log2 enrichment (interaction score).

What about the binding signal (PUM1 PUF domain R4-FGA) of the same sequence?
Its binding signal is 2.95 log2 enrichment (interaction score).

And the binding signal (PUM1 PUF domain R4-NRA)?
Its binding signal is 2.48 log2 enrichment (interaction score).

Which binding signal (PUM1 PUF domain R6-CFE) does the source give for “GGCUAGAACUAGUGGAUCCCCCGGCGCCCGGCGGCUCGAGCCCGGGUAAGUGAAAAUAGUCUGCAUGCCGCCGGGCGCCAUGCCUGCAGGUCGACUCUAGAAAACAUG” here?
The binding signal was 6.12 log2 enrichment (interaction score).
